Assays:
Conditions in all cases: concentration: 1 μM, replicates: in singlicate; n = 1
CAMK1 = tested on: CAMK1
CAMK2A = tested on: CAMK2A
CAMK2B = tested on: CAMK2B
CAMK2D = tested on: CAMK2D
CAMK2G = tested on: CAMK2G
CAMK4 = tested on: CAMK4
CAMKK1 = tested on: CAMKK1
CAMKK2 = tested on: CAMKK2
CASK = tested on: CASK
CDC2L1 = tested on: T1, CDC2L1
T1 construct: gene CDK11B

CDC2L2 = tested on: CDC2L2
CDC2L5 = tested on: T2, CDC2L5
T2 construct: gene CDK13

CDK11 = tested on: T3, CDK11
T3 construct: gene CDK19

CDK2 = tested on: CDK2
CDK3 = tested on: CDK3
CDK4-cyclinD1 = tested on: CDK4-cyclinD1
CDK4-cyclinD3 = tested on: CDK4-cyclinD3
CDK4 = tested on: CDK4
CDK5 = tested on: CDK5
CDK7 = tested on: CDK7
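Further: KINOMEscan kinase panel screen.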

Row | SMILES | %Inh (CAMK1) [%] | %Inh (CAMK2A) [%] | %Inh (CAMK2B) [%] | %Inh (CAMK2D) [%] | %Inh (CAMK2G) [%] | %Inh (CAMK4) [%] | %Inh (CAMKK1) [%] | %Inh (CAMKK2) [%] | %Inh (CASK) [%] | %Inh (CDC2L1) [%] | %Inh (CDC2L2) [%] | %Inh (CDC2L5) [%] | %Inh (CDK11) [%] | %Inh (CDK2) [%] | %Inh (CDK3) [%] | %Inh (CDK4-cyclinD1) [%] | %Inh (CDK4-cyclinD3) [%] | %Inh (CDK4) [%] | %Inh (CDK5) [%] | %Inh (CDK7) [%]
1 | COc1ccc(-c2coc3ccc(-c4nnc(SCc5ccc(OC)c(C(F)(F)F)c5)o4)cc23)cc1 | 0 | 0 | 1 | 7 | 0 | 12 | 1 | 2 | 1 | 0 | 17 | 0 | 57 | 1 | 0 | 2 | 0 | 0 | 14 | 0
2 | Cc1cccc(Nc2nc(N[C@H]3CCNC3)ncc2C(N)=O)c1.Cl [GSK2197149] | 41 | 0 | 0 | 6 | 18 | 0 | 2 | 17 | 0 | 73 | 74 | 0 | 0 | 0 | 0 | 0 | 1 | 0 | 0 | 52
3 | CN(C)S(=O)(=O)c1cc(-c2ccc3nccc(-c4cccc(S(N)(=O)=O)c4)c3c2)cnc1N [GSK1669921] | 40 | 1 | 0 | 3 | 8 | 0 | 48 | 47 | 4 | 0 | 3 | 0 | 54 | 0 | 9 | 0 | 0 | 0 | 0 | 58
4 | O=C(Nc1cccc(-c2nn3ccccc3c2-c2ccnc(Nc3cccc(C(F)(F)F)c3)n2)c1)c1c(F)cccc1F [GSK292658] | 4 | 0 | 0 | 5 | 0 | 0 | 16 | 3 | 0 | 0 | 0 | 99.3 | 0 | 0 | 1 | 0 | 0 | 0 | 0 | 6
5 | COc1cc(Nc2nccc(N3CCC(NC(=O)c4cc5ccccc5s4)C3)n2)cc(OC)c1OC (centres unmarked) [GSK1379760] | 17 | 0 | 1 | 0 | 29 | 0 | 12 | 0 | 12 | 0 | 5 | 0 | 19 | 0 | 11 | 41 | 0 | 14 | 0 | 16
6 | COc1ccc(CNC(=O)NC2CCN(c3ccnc(Nc4ccc(F)cc4)n3)CC2)cc1 [GSK1379788] | 10 | 0 | 0 | 8 | 16 | 0 | 2 | 16 | 0 | 0 | 10 | 0 | 3 | 0 | 3 | 0 | 0 | 20 | 0 | 0
7 | Oc1cc(Nc2ccnc3cc(I)ccc23)ccc1F [GW552771] | 19 | 0 | 0 | 0 | 0 | 0 | 8 | 0 | 18 | 0 | 0 | 0 | 10 | 0 | 0 | 11 | 0 | 0 | 0 | 0
8 | O=C(NC1CCN(c2ccnc(Nc3ccc(F)cc3)n2)C1)c1cc2ccccc2s1 (centres unmarked) [GSK1379716] | 26 | 0 | 0 | 7 | 23 | 13 | 10 | 17 | 22 | 0 | 14 | 0 | 36 | 0 | 18 | 14 | 0 | 0 | 7 | 0
9 | Cl.NC(=O)c1cccc(Nc2nccc(Nc3ccc(Oc4c(Cl)cccc4Cl)c(Cl)c3)n2)c1 [GW659009] | 14 | 0 | 0 | 0 | 0 | 0 | 0 | 0 | 50 | 0 | 2 | 0 | 88 | 0 | 0 | 0 | 0 | 1 | 0 | 0
10 | O=c1[nH]cc(-c2ccc(N3CCOCC3)cc2)c2sc(-c3cn[nH]c3)cc12 [GSK2276055] | 31 | 2 | 2 | 18 | 25 | 0 | 29 | 22 | 15 | 4 | 12 | 0 | 0 | 0 | 6 | 0 | 21 | 0 | 0 | 2

— PMC5540273 (PLoS ONE, 2017)
